Consider nine sequences from paper PMC11006913.

Common to all, as to assay: PBM; 200 nM protein, PBS
Common to all, as to conditions: dsDNA, one strand shown

For test [1], the target named is HOXA4 (Homo sapiens, UniProt Q00056 201-287, W262R).
Test [2] concerns the target HOXB6 (Homo sapiens, UniProt P17509 132-218, K202E).
In test [3] the target is HOXA4 (Homo sapiens, UniProt Q00056 201-287, R217L).
For test [4], the target named is HOXA4 (Homo sapiens, UniProt Q00056 201-287).
In test [5] the target is HOXA4 (Homo sapiens, UniProt Q00056 201-287, W262F).
HOXA4 (Homo sapiens, UniProt Q00056 201-287, W262F), sequence (Q00056 201-287 W262F): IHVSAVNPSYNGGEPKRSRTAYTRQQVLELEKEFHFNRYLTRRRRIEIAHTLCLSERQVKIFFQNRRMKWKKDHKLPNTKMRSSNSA
Test [6] concerns the target HOXB6 (Homo sapiens, UniProt P17509 132-218).
In test [7] the target is MSX2 (Homo sapiens, UniProt P35548 130-214, R199I).
MSX2 (Homo sapiens, UniProt P35548 130-214, R199I), sequence (P35548 130-214 R199I): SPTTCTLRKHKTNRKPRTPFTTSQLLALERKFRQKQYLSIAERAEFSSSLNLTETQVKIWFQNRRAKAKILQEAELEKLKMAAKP
For test [8], the target named is MSX2 (Homo sapiens, UniProt P35548 130-214).
MSX2 (Homo sapiens, UniProt P35548 130-214), sequence (P35548 130-214): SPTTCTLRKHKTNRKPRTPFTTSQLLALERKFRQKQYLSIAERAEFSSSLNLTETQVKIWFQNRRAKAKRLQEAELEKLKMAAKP
The target in test [9] is MSX2 (Homo sapiens, UniProt P35548 130-214, F161Y).
MSX2 (Homo sapiens, UniProt P35548 130-214, F161Y), sequence (P35548 130-214 F161Y): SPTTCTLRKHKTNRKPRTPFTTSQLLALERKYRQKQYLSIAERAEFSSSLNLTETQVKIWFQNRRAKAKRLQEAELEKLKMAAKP
Test [10] concerns the target HOXD13 (Homo sapiens, UniProt P35453 263-343, T313R).
Test [11] addresses HOXD13 (Homo sapiens, UniProt P35453 263-343).
Test [12] has as its target HOXD13 (Homo sapiens, UniProt P35453 263-343, T313A).
Test [13] concerns the target ALX3 (Homo sapiens, UniProt O95076 139-225, N203Q).
The target in test [14] is ALX3 (Homo sapiens, UniProt O95076 139-225).
ALX3 (Homo sapiens, UniProt O95076 139-225), sequence (O95076 139-225): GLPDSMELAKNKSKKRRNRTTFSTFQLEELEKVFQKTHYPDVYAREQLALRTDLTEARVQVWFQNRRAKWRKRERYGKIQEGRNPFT
Test [15] has as its target ALX3 (Homo sapiens, UniProt O95076 139-225, L168Q).
Test [16] has as its target ALX3 (Homo sapiens, UniProt O95076 139-225, L168V).
The target of test [17] is ALX3 (Homo sapiens, UniProt O95076 139-225, N203S).
ALX3 (Homo sapiens, UniProt O95076 139-225, N203S), sequence (O95076 139-225 N203S): as the sequence (O95076 139-225) above, with N65S counted along it
For another test, the target named is HOXA2 (Homo sapiens, UniProt O43364 129-215, R185K).
HOXA2, sequence (O43364 129-215 R185K): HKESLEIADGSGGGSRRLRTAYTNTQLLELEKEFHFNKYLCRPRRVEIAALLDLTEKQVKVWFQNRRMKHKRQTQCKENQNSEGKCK

HOXB6 (Homo sapiens, UniProt P17509 132-218, K202E), sequence (P17509 132-218 K202E): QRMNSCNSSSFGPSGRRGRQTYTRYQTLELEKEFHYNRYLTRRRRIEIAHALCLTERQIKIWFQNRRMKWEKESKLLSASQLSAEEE
HOXB6 (Homo sapiens, UniProt P17509 132-218), sequence (P17509 132-218): as the sequence (P17509 132-218 K202E) above, with E71K counted along it
HOXA4 (Homo sapiens, UniProt Q00056 201-287, W262R), sequence (Q00056 201-287 W262R): as the sequence (Q00056 201-287 W262F) above, with F62R counted along it
HOXA4 (Homo sapiens, UniProt Q00056 201-287), sequence (Q00056 201-287): as the sequence (Q00056 201-287 W262F) above, with F62W counted along it
HOXA4 (Homo sapiens, UniProt Q00056 201-287, R217L), sequence (Q00056 201-287 R217L): as the sequence (Q00056 201-287 W262F) above, with R17L, F62W counted along it
HOXD13 (Homo sapiens, UniProt P35453 263-343, T313R), sequence (P35453 263-343 T313R): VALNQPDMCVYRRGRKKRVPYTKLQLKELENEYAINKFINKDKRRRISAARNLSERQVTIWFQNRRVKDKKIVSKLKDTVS
HOXD13 (Homo sapiens, UniProt P35453 263-343), sequence (P35453 263-343): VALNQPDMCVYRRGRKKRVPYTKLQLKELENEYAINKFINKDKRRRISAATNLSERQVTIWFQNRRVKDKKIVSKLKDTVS
HOXD13 (Homo sapiens, UniProt P35453 263-343, T313A), sequence (P35453 263-343 T313A): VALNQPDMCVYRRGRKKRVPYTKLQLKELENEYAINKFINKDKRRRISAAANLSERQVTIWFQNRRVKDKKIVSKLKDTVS
ALX3 (Homo sapiens, UniProt O95076 139-225, L168Q), sequence (O95076 139-225 L168Q): as the sequence (O95076 139-225) above, with L30Q counted along it
ALX3 (Homo sapiens, UniProt O95076 139-225, L168V), sequence (O95076 139-225 L168V): as the sequence (O95076 139-225) above, with L30V counted along it
ALX3 (Homo sapiens, UniProt O95076 139-225, N203Q), sequence (O95076 139-225 N203Q): as the sequence (O95076 139-225) above, with N65Q counted along it

Take GGGGCACC: the binding signal with HOXA4 [1] was 9.71 upbm affinity estimate (log intensity, higher = more binding, comparable within an allelic series); with HOXB6 [2], 8.98 upbm affinity estimate (log intensity, higher = more binding, comparable within an allelic series); with HOXA4 [3], 9.76 upbm affinity estimate (log intensity, higher = more binding, comparable within an allelic series); with HOXA4 [4], 9.9 upbm affinity estimate (log intensity, higher = more binding, comparable within an allelic series); in the test with HOXA4 [5], 9.88 upbm affinity estimate (log intensity, higher = more binding, comparable within an allelic series); with HOXB6 [6], 8.89 upbm affinity estimate (log intensity, higher = more binding, comparable within an allelic series).

CCCCCTAG: the binding signal in the test with HOXA4 [1] is 9.8 upbm affinity estimate (log intensity, higher = more binding, comparable within an allelic series); in the test with HOXB6 [2], 8.81 upbm affinity estimate (log intensity, higher = more binding, comparable within an allelic series); with HOXA4 [3], 9.86 upbm affinity estimate (log intensity, higher = more binding, comparable within an allelic series); with HOXA4 [4], 9.77 upbm affinity estimate (log intensity, higher = more binding, comparable within an allelic series); in the test with HOXA4 [5] it was 9.73 upbm affinity estimate (log intensity, higher = more binding, comparable within an allelic series); in the test with HOXB6 [6], 8.86 upbm affinity estimate (log intensity, higher = more binding, comparable within an allelic series).

Consider AGGGCGGG, for which the binding signal in the test with HOXA4 [1] is 9.85 upbm affinity estimate (log intensity, higher = more binding, comparable within an allelic series); with HOXA4 [3] it was 9.99 upbm affinity estimate (log intensity, higher = more binding, comparable within an allelic series); with MSX2 [7], 9.58 upbm affinity estimate (log intensity, higher = more binding, comparable within an allelic series); with HOXA4 [4] it was 10 upbm affinity estimate (log intensity, higher = more binding, comparable within an allelic series); with MSX2 [8] it was 9.55 upbm affinity estimate (log intensity, higher = more binding, comparable within an allelic series); with MSX2 [9], 9.62 upbm affinity estimate (log intensity, higher = more binding, comparable within an allelic series). Further, the binding signal in the test with HOXA4 [5] is 10.1 upbm affinity estimate (log intensity, higher = more binding, comparable within an allelic series).

As to AGAAGGGG, the binding signal with HOXA4 [1] is 9.84 upbm affinity estimate (log intensity, higher = more binding, comparable within an allelic series); with HOXA4 [3] it was 9.53 upbm affinity estimate (log intensity, higher = more binding, comparable within an allelic series); with HOXD13 [10], 9.5 upbm affinity estimate (log intensity, higher = more binding, comparable within an allelic series); in the test with HOXD13 [11], 9.51 upbm affinity estimate (log intensity, higher = more binding, comparable within an allelic series); with HOXA4 [4] it was 9.57 upbm affinity estimate (log intensity, higher = more binding, comparable within an allelic series); with HOXD13 [12], 9.57 upbm affinity estimate (log intensity, higher = more binding, comparable within an allelic series). For the same sequence, the binding signal with HOXA4 [5] was 9.68 upbm affinity estimate (log intensity, higher = more binding, comparable within an allelic series).

With CGAGGGCG, the binding signal is 9.7 upbm affinity estimate (log intensity, higher = more binding, comparable within an allelic series) with HOXA4 [1]; 9.75 upbm affinity estimate (log intensity, higher = more binding, comparable within an allelic series) in the test with HOXA4 [3]; 7.74 upbm affinity estimate (log intensity, higher = more binding, comparable within an allelic series) with ALX3 [13]; 9.8 upbm affinity estimate (log intensity, higher = more binding, comparable within an allelic series) with HOXA4 [4]; 7.69 upbm affinity estimate (log intensity, higher = more binding, comparable within an allelic series) with ALX3 [14]; 7.78 upbm affinity estimate (log intensity, higher = more binding, comparable within an allelic series) in the test with ALX3 [15]. For the same sequence, the binding signal with ALX3 [16] was 7.76 upbm affinity estimate (log intensity, higher = more binding, comparable within an allelic series); with HOXA4 [5] it was 9.89 upbm affinity estimate (log intensity, higher = more binding, comparable within an allelic series); with ALX3 [17], 7.73 upbm affinity estimate (log intensity, higher = more binding, comparable within an allelic series).

Turning to GCCCCCAC, the binding signal with HOXA4 [1] is 9.79 upbm affinity estimate (log intensity, higher = more binding, comparable within an allelic series); with HOXB6 [2], 9.03 upbm affinity estimate (log intensity, higher = more binding, comparable within an allelic series); with HOXA4 [3], 9.73 upbm affinity estimate (log intensity, higher = more binding, comparable within an allelic series); with HOXA4 [4], 9.63 upbm affinity estimate (log intensity, higher = more binding, comparable within an allelic series); with HOXA4 [5] it was 9.84 upbm affinity estimate (log intensity, higher = more binding, comparable within an allelic series); with HOXB6 [6] it was 8.92 upbm affinity estimate (log intensity, higher = more binding, comparable within an allelic series).

CATTAATC: the binding signal was 10.5 upbm affinity estimate (log intensity, higher = more binding, comparable within an allelic series) with HOXA4 [1]; 11.9 upbm affinity estimate (log intensity, higher = more binding, comparable within an allelic series) in the test with HOXA4 [3]; 13.2 upbm affinity estimate (log intensity, higher = more binding, comparable within an allelic series) in the test with HOXA2; 13.6 upbm affinity estimate (log intensity, higher = more binding, comparable within an allelic series) with HOXA4 [4]; 11.3 upbm affinity estimate (log intensity, higher = more binding, comparable within an allelic series) in the test with HOXA4 [5].

Turning to CCCCAAGG, the binding signal is 9.82 upbm affinity estimate (log intensity, higher = more binding, comparable within an allelic series) with HOXA4 [1]; 9.69 upbm affinity estimate (log intensity, higher = more binding, comparable within an allelic series) in the test with HOXA4 [3]; 9.45 upbm affinity estimate (log intensity, higher = more binding, comparable within an allelic series) in the test with HOXD13 [10]; 9.55 upbm affinity estimate (log intensity, higher = more binding, comparable within an allelic series) with HOXD13 [11]; 9.65 upbm affinity estimate (log intensity, higher = more binding, comparable within an allelic series) with HOXA4 [4]; 9.53 upbm affinity estimate (log intensity, higher = more binding, comparable within an allelic series) with HOXD13 [12]. Further, the binding signal with HOXA4 [5] was 9.86 upbm affinity estimate (log intensity, higher = more binding, comparable within an allelic series).

Consider CACCCTGG, for which the binding signal is 9.95 upbm affinity estimate (log intensity, higher = more binding, comparable within an allelic series) with HOXA4 [1]; 9.74 upbm affinity estimate (log intensity, higher = more binding, comparable within an allelic series) with HOXA4 [3]; 9.78 upbm affinity estimate (log intensity, higher = more binding, comparable within an allelic series) in the test with HOXA4 [4]; 9.87 upbm affinity estimate (log intensity, higher = more binding, comparable within an allelic series) with HOXA4 [5].
